Experimental findings from PubChem BioAssay (EPA / NIEHS) are described below.

Inconclusive results are not listed. Activity calls are given as the source filed them. How the source made its calls, unless noted: active means hit-call score of the fitted dose curve at least 0.9, where 1 is the maximum; inactive means score below 0.9.

Assay [1] has as its target Oxysterols receptor LXR-beta (Homo sapiens) (UniProt P55055). Description: ATG_LXRb_TRANS: Attagene TRANS-FACTORIAL HepG2 Assay for human Liver X Receptor beta (LXRb) (AID 2282981; active means hit-call score of the fitted dose curve at least 0.9, where 1 is the maximum). Particulars: HepG2 Attagene TRANS GAL4-LXRb reporter, mRNA. Summed up: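 Measures induction of a Gal4-driven reporter transcript in HepG2 cells expressing an exogenous LXRb-Gal4 fusion. Cells are exposed to compound for 24 h before RNA isolation and RT-PCR with capillary electrophoresis detection.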

Assay [2] concerns the target Hepatocyte nuclear factor 4-alpha (Homo sapiens) (UniProt P41235). Description: ATG_HNF4a_TRANS: Attagene TRANS-FACTORIAL HepG2 Assay for human Hepatocyte Nuclear Factor 4 alpha (HNF4a) (AID 2282982; active means hit-call score of the fitted dose curve at least 0.9, where 1 is the maximum). Particulars: HepG2 HNF4a transactivation reporter, mRNA readout. In short, it runs like this: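 In this trans-factorial format, a chimeric HNF4a-GAL4 fusion drives a GAL4-UAS reporter in transfected HepG2 liver cells. After 24 h treatment, reporter mRNA induction is measured by RT-PCR with capillary electrophoresis, relative to DMSO.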

A short description of assay [3]: ATG_M_06_TRANS: Attagene TRANS-FACTORIAL HepG2 Assay for M06 Transcription Factor (Internal Marker) (AID 2282983; active means hit-call score of the fitted dose curve at least 0.9, where 1 is the maximum). Particulars: HepG2 Attagene TRANS M06 internal marker reporter. Summed up:
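mRNA levels of a reporter transcript, quantified as FAM fluorescence on capillary electrophoresis, served as readout. HepG2 cells expressing exogenous GAL4-chimera reporter constructs were exposed for 24 h. Gain of signal over DMSO was evaluated.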

The nature of assay [4]: ATG_M_32_TRANS: Attagene TRANS-FACTORIAL HepG2 Assay for M32 Transcription Factor (Internal Marker) (AID 2282984; active means hit-call score of the fitted dose curve at least 0.9, where 1 is the maximum;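 further: transcript level of a background control reporter unit measured by RT-PCR and capillary electrophoresis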). The note with it: HepG2 Attagene TRANS M32 internal marker reporter. In short, it runs like this:
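After 24 h dosing of transfected HepG2 cells, total RNA was reverse-transcribed, reporter sequences PCR-amplified, 6-FAM labelled by primer extension and HpaI-digested before capillary electrophoresis. Signal increase over DMSO was fitted.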

The target in assay [5] is Nuclear receptor subfamily 4 group A member 2 (Homo sapiens) (UniProt P43354). Description: ATG_NURR1_TRANS: Attagene TRANS-FACTORIAL HepG2 Assay for human Nuclear Receptor Related Protein 1 (NURR1) (AID 2282985; active means hit-call score of the fitted dose curve at least 0.9, where 1 is the maximum). Particulars: HepG2 Attagene TRANS reporter, mRNA readout. Summed up:
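Chimeric NR-Gal4 fusion activity measured in HepG2 after 24 h treatment. Reporter transcripts detected by RT-PCR and capillary electrophoresis fluorescence; positive-direction curve fitting against DMSO.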

Assay [6] addresses Transcriptional activator Myb (Homo sapiens) (UniProt P10242). Description: ATG_Myb_CIS: Attagene CIS-FACTORIAL HepG2 Assay for human Myeloblastosis (Myb) Proto-Oncogene Transcription Factor (AID 2282986). Particulars: HepG2 Attagene CIS-FACTORIAL Myb reporter transcription; actives raise or lower the signal. Summed up: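 HepG2 cells were transiently transfected with cis-regulated multiple reporter transcription units reflecting endogenous Myb activity, then exposed to compound for 24 hours. Reporter mRNA was measured by RT-PCR with capillary electrophoresis; bidirectional fitting versus DMSO baseline.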

Assay [7] deals with Nuclear respiratory factor 1 (Homo sapiens) (UniProt Q16656). Description: ATG_NRF1_CIS: Attagene CIS-FACTORIAL HepG2 Assay for human Nuclear Respiratory Factor 1 (NRF1) Orphan Gene (AID 2282987). Particulars: HepG2 NRF1 cis-element reporter, Attagene multiplex; actives raise or lower the signal. Summed up: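 HepG2 cells transiently transfected with multiple reporter transcription units under cis-regulatory promoter control, so endogenous transcription-factor activity is read. After 24 h compound exposure, reporter mRNA quantified by RT-PCR, fluorescent labelling, HpaI digestion and capillary electrophoresis; bidirectional fitting versus DMSO.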

Assay [8] is described as follows: ATG_Oct_MLP_CIS: Attagene CIS-FACTORIAL HepG2 Assay for human Octamer-Binding Transcription Factor (Oct) (AID 2282993). The note with it: HepG2 Attagene cis-factorial Oct reporter, mRNA; actives raise or lower the signal. In short, it runs like this:
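HepG2 cells transiently transfected with cis-promoter-driven multiplexed reporter transcription units, dosed for 24 h. Reporter mRNA quantified by RT-PCR, fluorescent labelling, HpaI digestion and capillary electrophoresis; bidirectional fits versus DMSO baseline.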

Assay [9] deals with Cellular tumor antigen p53 (Homo sapiens) (UniProt P04637). Description: ATG_p53_CIS: Attagene CIS-FACTORIAL HepG2 Assay for human p53 Transcription Factor (AID 2282994). The note with it: HepG2 p53 cis-element reporter, Attagene mRNA; actives raise or lower the signal. In short, it runs like this: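 Read-out: reporter mRNA by RT-PCR plus capillary electrophoresis with fluorescence detection. Human HepG2 liver cells carried transfected multi-reporter cis-element constructs, dosed 24 h. Gain or loss of signal fitted bidirectionally against DMSO control.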

Assay [10] is described as follows: BSK_3C_TissueFactor: BioMAP Diversity Plus: 3C Assay for Tissue Factor Biomarker Activity (AID 2282997). The note with it: BioMAP 3C HUVEC, tissue factor biomarker readout; actives raise or lower the signal. Summed up:
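Tissue Factor measured by ELISA, 24 h after treatment of primary HUVEC in the BioMAP 3C setting.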

Assay [11] in a line: BSK_3C_uPAR: BioMAP Diversity Plus: 3C Assay for Urokinase-type plasminogen activator receptor (uPAR) Biomarker Activity (AID 2282998). The note with it: BioMAP 3C HUVEC, uPAR biomarker ELISA; actives raise or lower the signal. In short, it runs like this: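 Human umbilical vein endothelial primary cells were exposed to test chemical for 24 h. Cell-surface uPAR was then quantified by ELISA, and responses were fitted bidirectionally against DMSO as negative control and baseline.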

Assay [12] in a line: BSK_3C_VCAM1: BioMAP Diversity Plus: 3C Assay for Vascular cell adhesion molecule 1 (VCAM1) Biomarker Activity (AID 2282999). The note with it: BioMAP 3C HUVEC, VCAM1 ELISA, cytokine-stimulated; actives raise or lower the signal. In short, it runs like this: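 Vascular primary endothelium (human umbilical vein) was exposed to chemicals and assayed 24 h later. VCAM-1 levels came from ELISA, with DMSO serving as baseline for bidirectional fitting.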

Assay [13] deals with Glucocorticoid receptor (Homo sapiens) (UniProt P04150). Description: ATG_GR_TRANS: Attagene TRANS-FACTORIAL HepG2 Assay for human Glucocorticoid Receptor (GR) (AID 2282978; active means hit-call score of the fitted dose curve at least 0.9, where 1 is the maximum;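 further: activators score as hits since higher reporter transcript over DMSO is fitted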). The note with it: HepG2 Attagene TRANS GR reporter, mRNA transcription. In short, it runs like this:
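HepG2 cells transiently transfected with multiplexed reporter units in which chimeric NR-GAL4 proteins drive GAL4-UAS reporters; 24 h compound exposure. Reporter mRNA measured by RT-PCR, 6-FAM labelling, HpaI digestion and capillary electrophoresis; gain-of-signal fitted versus DMSO.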

Assay [14] is described as follows: ATG_NFI_CIS: Attagene CIS-FACTORIAL HepG2 Assay for human Nuclear Factor I (NFI) (AID 2282989). Particulars: HepG2 cis-regulatory reporter, NFI response element transcription; actives raise or lower the signal. In short, it runs like this:
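HepG2 cells transiently transfected with cis-element-driven multiplexed reporter transcription units, dosed for 24 h. Reporter mRNA quantified by RT-PCR, fluorescent labelling, HpaI digestion and capillary electrophoresis; bidirectional fit versus DMSO baseline.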

Assay [15] in a line: ATG_NRF2_ARE_CIS: Attagene CIS-FACTORIAL HepG2 Assay for human Nuclear Factor Erythroid 2 Related Factor 2 (NFR2) response to Antioxidant Response Elements (ARE) (AID 2282992).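 On AC50: reporter mRNA level measured by RT-PCR and capillary electrophoresis fluorescence.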 The note with it: HepG2 Attagene ARE/NRF2 reporter, transcription factor activity; actives raise or lower the signal. In short, it runs like this:
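Readout: reporter mRNA quantified by RT-PCR plus FAM-labelled primer extension, HpaI digestion and capillary electrophoresis, 24 h after dosing transfected HepG2 cells. Gain or loss of signal is fitted bidirectionally against DMSO baseline.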

Assay [16] addresses Estrogen-related receptor gamma (Homo sapiens) (UniProt P62508). Description: ATG_ERRg_TRANS: Attagene TRANS-FACTORIAL HepG2 Assay for human Estrogen-Related Receptor gamma (ERRg) (AID 2282977; active means hit-call score of the fitted dose curve at least 0.9, where 1 is the maximum;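 further: hits increase reporter signal over DMSO so potencies reflect activators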). Particulars: HepG2 Attagene TRANS reporter, ERRg transactivation. In short, it runs like this:
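Induction of reporter transcripts through a chimeric NR-Gal4 protein is quantified in transfected human HepG2 liver cells after 24 h chemical exposure, using RT-PCR with capillary electrophoresis detection and DMSO as baseline.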

Assay [17] has as its target Oxysterols receptor LXR-alpha (Homo sapiens) (UniProt Q13133). Description: ATG_LXRa_TRANS: Attagene TRANS-FACTORIAL HepG2 Assay for human Liver X Receptor alpha (LXRa) (AID 2282980; active means hit-call score of the fitted dose curve at least 0.9, where 1 is the maximum). The note with it: HepG2 Attagene TRANS reporter, LXRa transactivation. Summed up: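 HepG2 cells transiently transfected with GAL4-UAS reporter units for chimeric NR-Gal4 proteins, exposed to chemicals for 24 h. Reporter mRNA quantified by RT-PCR and capillary electrophoresis; gain of signal fitted relative to DMSO.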

Assay [18] has as its target Bile acid receptor (Homo sapiens) (UniProt Q96RI1). Description: ATG_FXR_TRANS: Attagene TRANS-FACTORIAL HepG2 Assay for Farnesoid X Receptor (FXR) (AID 2282979; active means hit-call score of the fitted dose curve at least 0.9, where 1 is the maximum;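 further: hits raise reporter mRNA above DMSO so AC50 marks FXR activation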). Particulars: HepG2 Attagene TRANS FXR-GAL4 reporter transcription. In short, it runs like this: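 HepG2 cells were transiently transfected with GAL4-UAS reporters driven by chimeric NR-Gal4 proteins and dosed for 24 h. Reporter mRNA was quantified by RT-PCR, fluorescent labelling, HpaI digestion and capillary electrophoresis, with gain of signal scored versus DMSO.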

Hepatocyte nuclear factor 4-alpha (Homo sapiens), sequence (P41235 whole entry, looked up, the tested form may be a part): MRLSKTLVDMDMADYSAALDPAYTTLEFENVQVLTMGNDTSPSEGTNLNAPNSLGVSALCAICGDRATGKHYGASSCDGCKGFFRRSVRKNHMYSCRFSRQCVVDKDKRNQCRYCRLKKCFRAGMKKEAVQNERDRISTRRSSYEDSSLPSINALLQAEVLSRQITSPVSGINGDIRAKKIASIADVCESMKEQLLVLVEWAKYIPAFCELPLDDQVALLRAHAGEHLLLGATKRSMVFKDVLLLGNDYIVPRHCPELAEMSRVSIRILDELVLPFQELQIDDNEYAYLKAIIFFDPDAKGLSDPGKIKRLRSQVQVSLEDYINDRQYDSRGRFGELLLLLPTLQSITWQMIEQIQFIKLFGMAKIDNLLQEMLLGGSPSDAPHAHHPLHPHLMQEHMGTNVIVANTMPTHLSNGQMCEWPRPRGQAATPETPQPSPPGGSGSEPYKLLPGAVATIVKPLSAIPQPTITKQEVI
Cellular tumor antigen p53 (Homo sapiens), sequence (P04637 whole entry, looked up): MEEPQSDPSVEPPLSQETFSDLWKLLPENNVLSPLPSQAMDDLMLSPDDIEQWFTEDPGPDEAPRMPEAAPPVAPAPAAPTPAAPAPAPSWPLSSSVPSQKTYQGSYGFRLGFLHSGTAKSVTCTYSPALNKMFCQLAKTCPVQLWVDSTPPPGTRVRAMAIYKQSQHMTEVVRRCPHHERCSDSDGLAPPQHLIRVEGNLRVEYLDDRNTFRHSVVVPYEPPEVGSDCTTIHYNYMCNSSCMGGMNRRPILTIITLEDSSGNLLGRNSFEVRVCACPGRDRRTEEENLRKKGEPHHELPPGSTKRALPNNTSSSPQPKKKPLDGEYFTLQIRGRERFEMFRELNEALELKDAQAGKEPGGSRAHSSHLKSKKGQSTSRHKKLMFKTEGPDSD
Transcriptional activator Myb (Homo sapiens), sequence (P10242 whole entry, looked up): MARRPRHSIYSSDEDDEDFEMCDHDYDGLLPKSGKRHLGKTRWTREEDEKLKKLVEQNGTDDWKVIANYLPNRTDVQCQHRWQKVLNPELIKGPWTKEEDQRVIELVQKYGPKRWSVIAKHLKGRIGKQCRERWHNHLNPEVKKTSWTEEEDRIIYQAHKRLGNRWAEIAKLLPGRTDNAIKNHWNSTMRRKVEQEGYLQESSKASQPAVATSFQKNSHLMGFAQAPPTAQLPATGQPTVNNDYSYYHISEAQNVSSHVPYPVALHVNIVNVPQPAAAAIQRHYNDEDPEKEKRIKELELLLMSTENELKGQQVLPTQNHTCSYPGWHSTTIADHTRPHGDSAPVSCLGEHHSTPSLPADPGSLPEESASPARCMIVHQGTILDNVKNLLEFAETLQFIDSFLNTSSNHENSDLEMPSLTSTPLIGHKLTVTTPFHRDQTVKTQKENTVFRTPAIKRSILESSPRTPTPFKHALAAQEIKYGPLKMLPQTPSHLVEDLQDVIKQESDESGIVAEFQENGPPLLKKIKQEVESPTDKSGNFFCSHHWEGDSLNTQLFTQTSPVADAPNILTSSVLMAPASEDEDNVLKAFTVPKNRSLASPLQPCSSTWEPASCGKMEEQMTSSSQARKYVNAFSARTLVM
Oxysterols receptor LXR-alpha (Homo sapiens), sequence (Q13133 whole entry, looked up, the tested form may be a part): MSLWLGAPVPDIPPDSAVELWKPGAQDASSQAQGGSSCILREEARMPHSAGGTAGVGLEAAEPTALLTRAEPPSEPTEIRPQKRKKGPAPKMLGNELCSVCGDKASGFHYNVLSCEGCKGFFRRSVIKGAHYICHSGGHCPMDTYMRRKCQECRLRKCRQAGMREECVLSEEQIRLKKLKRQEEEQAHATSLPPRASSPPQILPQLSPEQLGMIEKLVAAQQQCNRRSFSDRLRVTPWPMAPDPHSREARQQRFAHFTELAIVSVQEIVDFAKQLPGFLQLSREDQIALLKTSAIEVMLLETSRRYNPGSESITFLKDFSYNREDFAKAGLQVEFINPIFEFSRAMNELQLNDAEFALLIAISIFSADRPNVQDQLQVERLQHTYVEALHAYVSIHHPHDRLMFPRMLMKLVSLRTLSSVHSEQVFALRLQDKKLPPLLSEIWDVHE
Nuclear respiratory factor 1 (Homo sapiens), sequence (Q16656 whole entry, looked up): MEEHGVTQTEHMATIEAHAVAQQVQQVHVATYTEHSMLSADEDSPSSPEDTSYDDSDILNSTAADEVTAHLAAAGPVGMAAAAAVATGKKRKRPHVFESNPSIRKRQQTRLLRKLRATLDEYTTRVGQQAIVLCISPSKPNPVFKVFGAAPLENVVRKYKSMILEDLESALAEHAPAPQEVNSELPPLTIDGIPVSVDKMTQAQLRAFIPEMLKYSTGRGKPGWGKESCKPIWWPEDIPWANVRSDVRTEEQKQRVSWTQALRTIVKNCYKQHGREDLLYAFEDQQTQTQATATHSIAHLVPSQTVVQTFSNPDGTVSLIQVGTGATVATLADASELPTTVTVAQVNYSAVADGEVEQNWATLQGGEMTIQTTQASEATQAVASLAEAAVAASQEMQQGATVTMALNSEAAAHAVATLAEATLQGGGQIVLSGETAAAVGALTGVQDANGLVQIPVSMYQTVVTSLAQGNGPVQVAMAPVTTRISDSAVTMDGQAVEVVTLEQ
Oxysterols receptor LXR-beta (Homo sapiens), sequence (P55055 whole entry, looked up, the tested form may be a part): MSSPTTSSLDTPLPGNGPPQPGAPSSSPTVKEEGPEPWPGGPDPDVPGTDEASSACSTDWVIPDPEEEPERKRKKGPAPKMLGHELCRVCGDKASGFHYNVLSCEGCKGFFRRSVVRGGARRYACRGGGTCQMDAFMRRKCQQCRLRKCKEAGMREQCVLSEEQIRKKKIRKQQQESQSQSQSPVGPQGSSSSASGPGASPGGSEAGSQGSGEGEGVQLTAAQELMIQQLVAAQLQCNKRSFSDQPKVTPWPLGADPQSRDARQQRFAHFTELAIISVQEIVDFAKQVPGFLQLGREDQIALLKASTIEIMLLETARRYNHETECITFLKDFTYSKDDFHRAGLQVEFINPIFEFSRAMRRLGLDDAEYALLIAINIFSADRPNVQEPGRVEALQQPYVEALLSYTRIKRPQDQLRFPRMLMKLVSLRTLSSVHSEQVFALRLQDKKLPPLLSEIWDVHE
Nuclear receptor subfamily 4 group A member 2 (Homo sapiens), sequence (P43354 whole entry, looked up, the tested form may be a part): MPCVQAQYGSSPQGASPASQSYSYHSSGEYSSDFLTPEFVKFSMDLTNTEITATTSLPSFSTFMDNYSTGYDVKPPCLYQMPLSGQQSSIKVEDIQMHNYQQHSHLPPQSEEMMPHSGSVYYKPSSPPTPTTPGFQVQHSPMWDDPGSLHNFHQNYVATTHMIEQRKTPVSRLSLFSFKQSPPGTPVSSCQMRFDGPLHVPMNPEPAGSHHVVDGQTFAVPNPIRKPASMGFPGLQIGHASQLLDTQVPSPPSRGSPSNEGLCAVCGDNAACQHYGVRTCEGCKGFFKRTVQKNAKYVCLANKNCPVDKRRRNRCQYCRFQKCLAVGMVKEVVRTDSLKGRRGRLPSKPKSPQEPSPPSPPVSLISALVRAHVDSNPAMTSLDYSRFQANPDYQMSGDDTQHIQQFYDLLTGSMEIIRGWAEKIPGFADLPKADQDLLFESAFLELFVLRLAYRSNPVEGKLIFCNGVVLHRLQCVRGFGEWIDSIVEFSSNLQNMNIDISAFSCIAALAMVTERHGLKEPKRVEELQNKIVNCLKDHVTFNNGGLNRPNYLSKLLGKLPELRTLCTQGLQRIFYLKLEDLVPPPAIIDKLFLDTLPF
Estrogen-related receptor gamma (Homo sapiens), sequence (P62508 whole entry, looked up, the tested form may be a part): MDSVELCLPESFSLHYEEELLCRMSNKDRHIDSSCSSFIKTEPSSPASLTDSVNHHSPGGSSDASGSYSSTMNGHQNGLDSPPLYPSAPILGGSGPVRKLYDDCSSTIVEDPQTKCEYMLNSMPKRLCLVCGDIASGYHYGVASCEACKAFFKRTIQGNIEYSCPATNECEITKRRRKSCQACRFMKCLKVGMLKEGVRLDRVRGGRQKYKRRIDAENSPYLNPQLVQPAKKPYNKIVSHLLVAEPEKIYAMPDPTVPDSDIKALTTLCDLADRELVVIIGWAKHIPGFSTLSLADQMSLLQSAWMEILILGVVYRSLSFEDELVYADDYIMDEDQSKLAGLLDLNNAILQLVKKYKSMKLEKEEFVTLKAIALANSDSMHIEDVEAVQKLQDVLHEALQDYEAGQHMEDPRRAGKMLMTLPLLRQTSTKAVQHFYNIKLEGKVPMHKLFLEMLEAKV
Glucocorticoid receptor (Homo sapiens), sequence (P04150 whole entry, looked up, the tested form may be a part): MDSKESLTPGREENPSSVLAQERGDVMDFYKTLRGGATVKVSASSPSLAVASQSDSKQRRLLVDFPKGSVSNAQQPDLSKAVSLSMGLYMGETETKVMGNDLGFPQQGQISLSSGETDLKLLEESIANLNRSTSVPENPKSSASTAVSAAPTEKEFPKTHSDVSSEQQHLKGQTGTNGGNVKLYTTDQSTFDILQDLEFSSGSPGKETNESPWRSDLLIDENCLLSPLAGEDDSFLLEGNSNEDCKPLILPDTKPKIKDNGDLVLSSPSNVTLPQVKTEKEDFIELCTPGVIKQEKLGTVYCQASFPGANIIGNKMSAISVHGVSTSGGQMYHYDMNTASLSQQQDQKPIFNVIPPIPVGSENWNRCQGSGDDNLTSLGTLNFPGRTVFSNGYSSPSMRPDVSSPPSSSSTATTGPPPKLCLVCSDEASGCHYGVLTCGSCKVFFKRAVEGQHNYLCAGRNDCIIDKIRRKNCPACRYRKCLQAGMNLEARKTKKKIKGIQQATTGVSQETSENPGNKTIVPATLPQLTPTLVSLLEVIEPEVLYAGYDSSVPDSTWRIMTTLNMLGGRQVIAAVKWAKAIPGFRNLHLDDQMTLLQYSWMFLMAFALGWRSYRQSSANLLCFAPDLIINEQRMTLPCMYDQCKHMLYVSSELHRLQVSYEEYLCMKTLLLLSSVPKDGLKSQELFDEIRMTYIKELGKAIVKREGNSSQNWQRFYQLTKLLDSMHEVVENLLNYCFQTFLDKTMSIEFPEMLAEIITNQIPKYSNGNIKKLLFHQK

With `O=S1OCC2C(CO1)C1(Cl)C(Cl)=C(Cl)C2(Cl)C1(Cl)Cl` (stereo unspecified), the compound was classed as inactive in assay [1], in assay [2], in [3], in assay [4], in assay [5] and in assay [6]. Besides, the compound was classed as inactive in assay [7], in assay [8] and in [9]. The concentration at half-maximal activity (AC50) in assay [10] was 29 µM (active); in assay [11] it was 15.9 µM (active); in assay [12] it was 30.3 µM (active).
Take `[2H]C1([2H])[n+]2ccccc2-c2cccc[n+]2C1([2H])[2H]`: the outcome in assay [13], in assay [1], in assay [2], in assay [3], in assay [4] and in [6] was inactive. Besides, the outcome in assay [7], in [8], in assay [9], in assay [10], in assay [11] and in assay [12] was inactive. Moreover, the values for the AC50 in [14] and in assay [15] were 50 µM (active) and 14.8 µM (active), respectively.
As for `O=C(NC(=O)c1c(F)cccc1F)Nc1ccc(OC(F)(F)C(F)OC(F)(F)F)c(Cl)c1` (stereo unspecified), the result in [16], in [17], in [1], in [2], in [3] and in [6] was inactive. The result in assay [7], in [14], in assay [10], in [11] and in assay [12] was inactive. In addition, in assay [8], the AC50 was 19.9 µM (active).
Regarding `COP(=O)(OC)OC=C(Cl)Cl`, the result in assay [1], in assay [2], in assay [3], in assay [4], in assay [5] and in assay [6] was inactive. The compound was called inactive in [7], in assay [14], in assay [10], in [11] and in assay [12]. The AC50 in assay [8] is 11.5 µM (active).
Turning to `CC(C)(C)C(O)/C(=C\c1ccc(Cl)cc1Cl)n1cncn1` (stereo unspecified), the call in assay [16], in assay [1], in assay [3], in [4], in [6] and in assay [7] was inactive. Besides, the compound was classed as inactive in [14], in [15], in [8] and in assay [9]. The values for the concentration at half-maximal activity (AC50) in [10], in [11] and in assay [12] were 36.7 µM (active), 29.4 µM (active) and 25.3 µM (active), respectively.
Regarding `CNC(=O)Oc1cccc(N=CN(C)C)c1`, the result in assay [18], in assay [17], in assay [1], in assay [2], in [3] and in [6] was inactive. Besides, the compound was called inactive in assay [7], in assay [9], in [10] and in [11]. The AC50 in [14] was 82.3 µM (active); in assay [15], 50 µM (active); in assay [8], 25.7 µM (active); in [12] it was 29 µM (active).
As to `CCC(C)Nc1c([N+](=O)[O-])cc(C(C)(C)C)cc1[N+](=O)[O-]` (stereo unspecified), the compound was classed as inactive in assay [17], in [2], in [5], in [6], in assay [7] and in assay [10]. For the same compound, the AC50 was 15.1 µM (active) in assay [8], 17.8 µM (active) in assay [11] and 24.8 µM (active) in assay [12].
